This is an account of results in PubChem BioAssay (NCATS).

Assay [1] has as its target Luciferin 4-monooxygenase (Photinus pyralis) (UniProt P08659). Nature of the assay: Biochemical firefly luciferase enzyme assay for NPC (AID 624030).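 Further: purified P. pyralis luciferase at 10 nM with luciferin and ATP substrate; 0% = DMSO and -100% = full luciferase inhibition by PTC124 control; nearly all actives have a fitted effect of over 70% in size.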 In a few lines: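 Direct inhibition of firefly luciferase enzyme (10 nM final, 50 mM Tris Acetate) assessed by luminescence within 5 minutes. Percent activity scaled between DMSO and PTC124 positive control, with concentration-effect curves classified by fit quality and response.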

The target in assay [2] is Glutaminase kidney isoform, mitochondrial (Homo sapiens) (UniProt O94925). The assay is described as follows: qHTS for Inhibitors of Glutaminase (GLS): LOPAC Validation (AID 624146).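 Further: glutamate product detected by oxidase and peroxidase coupled Amplex red fluorescence gain; on the % scale 0 is the no-effect control and ±100 the full control effect; nearly all actives have a fitted effect of over 60% in size.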 Summed up: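 Two-point fluorescence kinetic (t0, 30 min RT) for hKGA; glutamate detected via glutamate oxidase–HRP–Amplex Red. Substrate: 1 mM L-glutamine solution; buffer 45 mM KH2PO4, pH 8.2.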
Glutaminase kidney isoform, mitochondrial (Homo sapiens), sequence (O94925 whole entry, looked up, canonical isoform): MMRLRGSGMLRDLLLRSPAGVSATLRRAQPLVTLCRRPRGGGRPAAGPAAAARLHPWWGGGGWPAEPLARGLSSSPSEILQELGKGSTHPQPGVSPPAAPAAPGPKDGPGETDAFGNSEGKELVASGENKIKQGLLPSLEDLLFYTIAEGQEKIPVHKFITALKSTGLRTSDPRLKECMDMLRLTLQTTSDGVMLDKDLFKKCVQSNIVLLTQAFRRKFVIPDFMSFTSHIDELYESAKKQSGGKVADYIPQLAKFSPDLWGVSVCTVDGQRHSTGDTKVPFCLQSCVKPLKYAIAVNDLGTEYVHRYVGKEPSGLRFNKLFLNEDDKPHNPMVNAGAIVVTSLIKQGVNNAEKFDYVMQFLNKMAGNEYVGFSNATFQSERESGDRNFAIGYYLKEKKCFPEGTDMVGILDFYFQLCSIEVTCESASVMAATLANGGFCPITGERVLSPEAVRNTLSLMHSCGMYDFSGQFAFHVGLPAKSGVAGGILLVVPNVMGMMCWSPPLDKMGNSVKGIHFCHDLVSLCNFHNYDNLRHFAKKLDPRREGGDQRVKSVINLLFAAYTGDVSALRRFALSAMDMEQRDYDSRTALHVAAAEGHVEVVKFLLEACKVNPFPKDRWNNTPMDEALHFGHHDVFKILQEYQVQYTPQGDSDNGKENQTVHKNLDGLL

Assay [3] in a line: qHTS of Trypanosoma Brucei Inhibitors: LOPAC Validation (AID 624147). Further: 0% is about no effect. In a few lines: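 TbPYK + substrate in 50 mM TEA pH 7.2, 100 mM KCl, 10 mM MgCl2, 0.05% BSA, 0.01% Tween-20; cpd pinned; ADP 130 uM final; 45 min RT; Kinase-Glo Plus 10 min; luminescence endpoint.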
A general note: Quantitative high-throughput screening tests each substance at several concentrations.

The target of assay [4] is Glucagon-like peptide 1 receptor (Homo sapiens) (UniProt P43220). The assay is described as follows: qHTS of GLP-1 Receptor Agonists: LOPAC Validation (AID 624148).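 Further: luminescence from a luciferase reporter switched on by cAMP; 0% is about no effect; higher luminescence signal means agonism.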 Summed up: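 Agonism scored as increased luciferase luminescence driven by cAMP in HEK293 clones carrying GLP-1R. Cells settled 12 hours, received compound for 4-6 hr at 37 deg C, 5% CO2, and were read after 12 min detection reagent at RT.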
Glucagon-like peptide 1 receptor (Homo sapiens), sequence (P43220 whole entry, looked up): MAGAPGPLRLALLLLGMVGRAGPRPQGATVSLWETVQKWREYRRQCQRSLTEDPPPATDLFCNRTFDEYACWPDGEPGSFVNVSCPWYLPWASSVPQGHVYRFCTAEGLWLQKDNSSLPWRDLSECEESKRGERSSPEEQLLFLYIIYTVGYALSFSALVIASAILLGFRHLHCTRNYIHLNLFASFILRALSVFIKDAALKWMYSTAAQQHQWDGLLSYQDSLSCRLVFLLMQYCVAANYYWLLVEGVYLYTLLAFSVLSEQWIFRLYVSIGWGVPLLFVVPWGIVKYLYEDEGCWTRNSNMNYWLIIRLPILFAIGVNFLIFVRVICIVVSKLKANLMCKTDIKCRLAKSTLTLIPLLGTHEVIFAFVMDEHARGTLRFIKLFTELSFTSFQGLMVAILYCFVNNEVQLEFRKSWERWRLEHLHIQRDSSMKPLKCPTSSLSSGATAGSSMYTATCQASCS

Assay [5] can be described thus: qHTS of Nrf2 Activators: LOPAC Validation (AID 624149). Further: 0% is about no effect. In a few lines:
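AREc32 cells carrying an ARE-driven firefly luciferase were grown overnight in OPTI-MEM with 5% FBS, then exposed to compounds for 24 hr at 37 deg C. Luciferase signal was read after 30 min with Steady-Glo at RT.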

Assay [6] is described as follows: HTS Assay for Allosteric Antagonists of the Human D2 Dopamine Receptor: Hit Validation in HTRF (AID 624455).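 Further: stable D1 dopamine receptor cell line scored for blocking the D1 response; on the % scale 0 is the no-effect control and ±100 the full control effect.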 In a few lines: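 Hits were examined in an HTRF assay using cells stably expressing the D1 dopamine receptor, scoring inhibition of the D1-mediated response. The preceding primary screen tracked calcium flux after an EC80 dopamine addition in force-coupled, inducible Hek293 Trex D2 cells.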

A short description of assay [7]: Cytotoxicity counterscreen for NFkB agonists and antagonists (AID 624476).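 Further: cells exposed to compound for 48 hours; on the % scale 0 is the no-effect control and ±100 the full control effect.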
Assay [8] is described as follows: qHTS Assay for Identification of Small Molecule Agonists for NFkB Signaling Pathway. (AID 624478). Further: 0% is about no effect. Summed up:
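NFkB-bla ME-180 cells (beta-lactamase reporter under NFkB response element) were plated overnight, treated with compound plus TNF alpha at 10 pM final (its EC50) for 5 hrs at 37 C, then loaded with LiveBLAzer substrate for 2 hrs.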

Assay [9] is described as follows: qHTS Assay for Identification of Small Molecule Antagonists for NFkB Signaling Pathway. (AID 624479; calls by dose curve;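 further: pathway stimulated with TNF alpha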; further: potency means the concentration at half of the fitted maximal effect).
A short description of assay [10]: Cell Proliferation Assay against the TMD8 Cell Line (AID 651645).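 Further: cells exposed to compound for 48 h before reading.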 The settings on record: TMD8 DLBCL cell line proliferation/viability; at 46.1 µM (top of the series). Summed up:
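Luminescent ATP read-out (CellTiter-Glo, 15 min RT) after 48 h compound exposure of log-growing TMD8 cells at 37C; percent activity scaled between DMSO as 100% and 9.2 uM bortezomib final as 0%.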

Assay [11] is described as follows: Cell Proliferation Assay against the HBL1 Cell Line (AID 651646).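 Further: cells exposed to compound for 48 h before reading.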 The settings on record: HBL1 DLBCL cells; at 46.1 µM (top of the series). In a few lines:
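Luminescent ATP read-out (CellTiter-Glo) after 48 h compound exposure of HBL1 cells at 37 °C; percent activity was scaled between DMSO as 100% and 9.2 uM bortezomib (final) as 0%.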

A short description of assay [12]: Cell Proliferation Assay against the TMD8 Cell Line (Caspase readout at 16 hrs) (AID 651712). Summed up:
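Apoptotic response of TMD8 cells was judged from caspase 3/7 activation following a 16 hour compound incubation at 37 °C. Luminescent signal was converted to percent activity, with DMSO set as 0% and 9.2 uM final bortezomib as 100%.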

The nature of assay [13]: Cell Proliferation Assay against the TMD8 Cell Line (Caspase readout at 8 hrs) (AID 651713). Further: potency means the concentration at half of the fitted maximal effect. Summed up: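 TMD8 cells (500/well) in phenol red-free RPMI with 5% FBS were treated with compounds for 8 h at 37C, 5% CO2. Caspase-Glo 3/7 luminescence was read after 15 min at room temperature and normalised to DMSO (0%) and 9.2 uM bortezomib (100%).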
A short description of assay [14]: S16 Schwann cell viability assay (CellTiter-Glo assay) (AID 624031). Further: nearly all actives have a fitted effect of over 70% in size. Further: potency means the concentration at half of the fitted maximal effect. Summed up: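 Native S16 rat Schwann cells in DMEM/10% FBS without phenol red were incubated overnight, then exposed to compounds for 24 h at 37 °C/5% CO2. Viability was read as ATP luminescence (CellTiter-Glo), normalized to no-cell wells and DMSO (0%).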
In general terms: ATP-based viability assays read luminescence as a measure of living cells.

The nature of assay [15]: S16 Schwann cell PMP22 intronic element beta-lactamase assay (AID 624044; calls by dose curve;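 further: 0% = DMSO and -100% = potassium clavulanate positive control; nearly all actives have a fitted effect of over 15% in size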). Summed up: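 Rat S16 Schwann cells with beta-Lac driven by a PMP22 intronic element, compound-treated 24 h at 37 °C. LiveBLAzer FRET B/G read: 460 nm normalized to potassium clavulanate vs DMSO; 535 nm FRET as viability; concentration-effect curves classified.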
The nature of assay [16]: S16 Schwann cell PMP22 intronic element firefly luciferase assay (AID 624032). Further: nearly all actives have a fitted effect of over 30% in size. Further: potency means the concentration at half of the fitted maximal effect. In a few lines:
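Luciferase reporter of PMP22 intronic-element expression in stably transfected S16 rat Schwann cells, read by ONE-Glo luminescence after 24 h compound exposure at 37 C. Activity scaled between DMSO (0%) and positive-control PTC124; concentration-effect curves quality-classified.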

A short description of assay [17]: qHTS assay for small molecule activators of the p53 signaling pathway (AID 651743; active means well fitted activation curve with a large enough effect in the signal ratio, not every such curve was filed as active; the % refers to the signal ratio; further: % of control where 0% means no effect). The settings on record: HCT-116 p53RE-bla, beta-lactamase FRET ratio, 16 h; stronger effect = higher value. Summed up:
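Screen for p53 pathway agonists uses stably transfected p53RE-bla HCT-116 cells, 4,000 per well, treated 16 h at 37 C with compounds in DMSO.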

Each structure is given as a SMILES string. Where “and” joins values, the source holds several entries; their conditions need not be identical. Equal entries are not always repeated. Records with an inconclusive call do not appear. Calls of active or inactive are those of the source. Unless noted, the call rests on the fitted dose curve; in most records, active means well fitted curve in the direction sought with a large enough effect; inconclusive means small, poorly fitted or top-dose-only effect, or another doubt; inactive means no such curve, though single readings can be large; an effect the other way counts as inactive or inconclusive.

Luciferin 4-monooxygenase (Photinus pyralis), sequence (P08659 whole entry, looked up): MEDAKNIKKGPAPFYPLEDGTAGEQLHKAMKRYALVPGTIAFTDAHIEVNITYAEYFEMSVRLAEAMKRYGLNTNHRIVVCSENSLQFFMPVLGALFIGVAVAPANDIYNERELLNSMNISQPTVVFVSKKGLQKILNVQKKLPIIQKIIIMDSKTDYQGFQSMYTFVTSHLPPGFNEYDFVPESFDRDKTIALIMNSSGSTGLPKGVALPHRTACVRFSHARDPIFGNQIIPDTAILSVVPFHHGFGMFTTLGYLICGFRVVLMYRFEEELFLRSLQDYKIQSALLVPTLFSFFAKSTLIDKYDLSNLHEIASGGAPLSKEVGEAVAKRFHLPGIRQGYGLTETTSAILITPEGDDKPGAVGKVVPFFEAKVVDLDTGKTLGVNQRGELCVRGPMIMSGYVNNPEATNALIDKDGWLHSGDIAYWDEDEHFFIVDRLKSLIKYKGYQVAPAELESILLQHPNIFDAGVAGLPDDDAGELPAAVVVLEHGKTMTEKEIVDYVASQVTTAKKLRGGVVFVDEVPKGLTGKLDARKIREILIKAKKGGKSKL

`CCN(CC)CCn1c(=O)c(Cc2ccc(OC)cc2)nc2ccccc21`: the Potency result in [1], in [6], in assay [7], in assay [9] and in [13] was “inactive” each time. Further, the call in assay [2], in assay [3], in assay [4], in assay [5], in assay [8] and in assay [12] was inactive. Besides, the viability (% of control) in [10] was 89.1%. Besides, the viability, percent of control in assay [11] was 99.1%.

Take `CCC(C)(C)c1ccc(CC(C)CN2C[C@@H](C)O[C@@H](C)C2)cc1` (stereo partly drawn): the Potency result in assay [1], in [14] and in [15] was “inactive” each time.

Turning to `COc1cc([C@@H]2c3cc4c(cc3[C@H](O)[C@H]3COC(=O)[C@H]23)OCO4)cc(OC)c1OC`, the Potency entry in assay [1], in assay [14] and in assay [9] was “inactive” throughout. The call in assay [8] was inactive. In addition, the viability (% of control) in [10] was 0.77%. The viability, percent of control in assay [11] is 23.7%.

`COc1cc2nc(N3CCCN(C)CC3)nc(NC3CCN(Cc4ccccc4)CC3)c2cc1OC`: the compound was classed as inactive in assay [2], in [3], in assay [4], in [5] and in assay [8]. In addition, the Potency result in assay [6] was “inactive”. Besides, the results for the Potency in assay [9] and in assay [13] were 23.7 µM (active) and 26.4 µM (active), respectively. Besides, the viability (% of control) in [10] came to 3.15%. In addition, the viability, percent of control in [11] came out at 3.52%.

Consider `Cc1c(-c2ccc(O)cc2)n(Cc2ccc(OCCN3CCCCCC3)cc2)c2ccc(O)cc12`, for which the Potency entry in assay [1] and in assay [9] was “inactive” in each case. For the same compound, the outcome in assay [8] was inactive.

Regarding `NC(=O)c1cccc(N)c1`, the outcome in assay [2], in assay [3], in assay [4] and in assay [5] was inactive. Besides, the Potency result in [6] is “inactive”.

For the compound `CC1=CC(=O)c2ccccc2C1=O`, the Potency entry in assay [1] and in assay [15] was “inactive” in each case. Besides, the results for the Potency in [14] and in assay [16] were 14.4 µM (active) and 22.8 µM (active), respectively.

Consider `OCc1ccc(-c2nn(Cc3ccccc3)c3ccccc23)o1`, for which the outcome in assay [2], in assay [3], in assay [4] and in [5] was inactive. Further, the Potency result in assay [6] was “inactive”.

`CC[C@H](C)C(=O)O[C@H]1C[C@@H](C)C=C2C=C[C@H](C)[C@H](CC[C@@H]3C[C@@H](O)CC(=O)O3)[C@H]21`: the Potency entry in assay [1], in assay [14], in assay [16] and in assay [15] was “inactive” each time. For the same compound, the activation in [17] is -3.22% (inactive).

`CNC1CCCN(c2c(F)cc3c(=O)c(C(=O)O)cn(C4CC4)c3c2OC)C1` (stereo not drawn): the Potency entry in assay [1], in [14] and in [15] was “inactive” throughout.

`CC(=O)[C@H]1CC[C@H]2[C@@H]3CCC4=CC(=O)CC[C@]4(C)[C@H]3CC[C@]12C`: the Potency result in [1] and in assay [6] was “inactive” in each case. The compound was called inactive in assay [2], in [3], in assay [4] and in assay [5]. The activation in [17] is -1.4% (inactive) and -5.04% (inactive) and -4.98% (inactive).

Turning to `CCn1cc(C(=O)O)c(=O)c2cc(F)c(N3CCN(C)CC3)cc21`, the Potency result in [1], in assay [14] and in assay [15] was “inactive” each time.

Regarding `COc1ccc(C(=O)CC(=O)c2ccc(C(C)(C)C)cc2)cc1`, the Potency entry in assay [1], in assay [14] and in assay [15] was “inactive” in each case.

Consider `NCCCC(O)(P(=O)(O)O)P(=O)(O)O`, for which the Potency result in assay [1], in assay [14] and in assay [15] was “inactive” each time.

`O=C(O)C1CCCN(CCC=C(c2ccccc2)c2ccccc2)C1` (stereo not drawn): the result in assay [2], in assay [3], in [4] and in [5] was inactive. Moreover, the Potency entry in assay [6] is “inactive”.

On to `CNCC[C@H](Oc1cccc2ccccc12)c1cccs1`, for which the Potency result in assay [1] and in assay [15] was “inactive” each time. In [14], the Potency was 16.1 µM (active).

`CN(CCOc1ccc(CC2SC(=O)NC2=O)cc1)c1ccccn1` (stereo not drawn): the Potency result in assay [14], in assay [16] and in assay [15] was “inactive” throughout.

For the compound `CCN(CC)CC#CCOC(=O)C(O)(c1ccccc1)C1CCCCC1` (stereo not drawn), the compound was classed as inactive in [3], in [4] and in [5]. In [6], the Potency entry is “inactive”.

As to `CC1CC2C3CCC4=CC(=O)C=C[C@]4(C)[C@@]3(F)[C@@H](O)C[C@]2(C)[C@@]1(O)C(=O)CO` (stereo partly drawn), the compound was called inactive in assay [2], in assay [3], in [4] and in assay [5]. For the same compound, the Potency result in assay [6] is “inactive”.
